The structures appear in SMILES notation. The panel holds about 83,000 compounds, 20% with a hit somewhere; the sample as a whole holds those more often.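 Step 1: grow cells in 96-well plates. Step 2: add test compound at a single concentration. Step 3: incubate 48 h. Step 4: record percent growth.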 Unmarked numbers belong to inactive results. The source made the active and inactive calls. How the source made its calls: active means growth percent below 10; inactive means the rest.

What all share (assay): NCI-60 one-dose screen, 48 h (100 = growth as untreated, 0 = no growth, -100 = all killed)
Details in all cases: 10 µM unless noted

Assay [1] has as its system DU-145 prostate.
For assay [2], the system named is K-562 leukemia.
The subject of assay [3] is MALME-3M melanoma.
The subject of assay [4] is MDA-MB-231 breast.
Assay [5] concerns RXF 393 renal.
In assay [6] the test system is SF-268 CNS.
Assay [7] concerns SF-295 CNS.
For assay [8], the system named is SF-539 CNS.
The test system of assay [9] is UACC-257 melanoma.
Assay [10] has as its system M14 melanoma.
The test system of assay [11] is HCT-15 colon.
In assay [12] the test system is HT29 colon.
In assay [13] the test system is SNB-75 CNS.
Assay [14] deals with SNB-19 CNS.
The subject of assay [15] is PC-3 prostate.
Assay [16] concerns SK-MEL-5 melanoma.
The test system of assay [17] is UACC-62 melanoma.
Assay [18] has as its system LOX IMVI melanoma.
In assay [19] the test system is SK-MEL-28 melanoma.
For assay [20], the system named is U251 CNS.

`Cn1c(=O)c2c(-c3ccccc3F)n(-c3ccc4c(c3)OCO4)cc2n(C)c1=O`: the growth is 110% in [1]; 78.7% in assay [2]; 141% in assay [3]; 77.1% in assay [4]; 83.3% in assay [5]; 97.4% in [6]. Moreover, the growth in [7] is 87.9%; in assay [8] it was 92.7%; in assay [9] it was 117%; in assay [10] it was 117%; in assay [11] it was 87.8%; in [12] it was 112%. The growth in assay [13] is 80.9%; in [14] it was 99.6%; in [15], 74.7%; in assay [16], 67.3%; in assay [17] it was 86.2%; in [18], 95.9%. In addition, in assay [19], the growth was 100%.
With `O=C1C2CC3C(CC2C(=O)[N]1[Sn]([c]1ccccc1)([c]1ccccc1)[c]1ccccc1)C1(Cl)C(Cl)=C(Cl)C3(Cl)C1(Cl)Cl` (stereo not drawn), the growth in assay [1] was -94.5% (active); in assay [2], -30.8% (active); in assay [3] it was -91.8% (active); in assay [4], -94.7% (active); in [5], -76.1% (active); in assay [6], -88.7% (active). Further, the growth is -86.8% (active) in assay [7]; -99.9% (active) in assay [8]; -99.3% (active) in assay [9]; -94% (active) in assay [10]; -88% (active) in assay [11]; -87.3% (active) in assay [12]. The growth is -84.8% (active) in assay [13]; -97.4% (active) in assay [14]; -92.9% (active) in [15]; -93.1% (active) in assay [16]; -95.7% (active) in assay [17]; -66.7% (active) in assay [18]. For the same molecule, the growth in assay [19] is -94.2% (active).
On to `C=CC[P+](c1ccccc1)(c1ccccc1)c1ccccc1`, for which the growth in assay [1] is 79.4%; in assay [2], 27.2%; in assay [3] it was 47.8%; in assay [4] it was 67.9%; in assay [5] it was 95.3%; in [6], 79.2%. In addition, the growth is 80% in [7]; 61.1% in assay [8]; -3.34% (active) in assay [9]; 62.4% in assay [10]; 98.1% in assay [11]; 40% in assay [12]. Further, the growth in assay [13] is 63.3%; in assay [14], 61.6%; in [15], 34.7%; in assay [16] it was 33.4%; in assay [17], 42%; in assay [18], 66.4%. Further, the growth in [19] is 71.8%.
As for `COc1ccc(/C=C2\CN(Cc3cn(CCCNc4ccnc5cc(Cl)ccc45)nn3)C/C(=C\c3ccc(OC)cc3)C2=O)cc1`, the growth in assay [1] was 40.2%; in [2], 63.2%; in [3] it was 98.4%; in [4] it was 52.6%; in [5], 27.7%; in assay [6], 45.5%. Moreover, the growth in [7] is 72.6%; in [8], 78.1%; in assay [9], 56%; in assay [10], 70.8%; in [11], 67.6%; in assay [12] it was 14.6%. Besides, the growth in assay [13] is 70.1%; in [14], 72.9%; in assay [20] it was 41.3%; in assay [16], 52.7%; in assay [18], 35.5%; in assay [19] it was 80.5%.
`Cn1c2c(cc(S(=O)(=O)c3ccccc3)c1=O)CCc1c-2cnn1-c1cccc(Cl)c1`: the growth is 135% in [1]; 73.3% in assay [2]; 87.4% in assay [3]; 98.3% in [4]; 93.4% in [5]; 106% in assay [6]. In addition, the growth in assay [7] was 80.3%; in assay [8], 83.1%; in [9], 79.7%; in [10], 98%; in [11] it was 96.7%; in assay [12] it was 91.3%. In addition, the growth in assay [13] is 76.4%; in assay [14], 97%; in assay [15], 83.1%; in [16], 83.3%; in [17] it was 84.6%; in [18] it was 93.4%. Also, in assay [19], the growth is 94.7%.
Turning to `COc1ccc(-c2nc(Nc3ccc(F)cc3)nc(Nc3ccc4c(c3)nc(C)n4Cc3ccccc3)n2)cc1`, the growth is 54.7% in assay [1]; 16.1% in assay [2]; 52.8% in [3]; 31.2% in assay [4]; 35.7% in assay [5]; 46.9% in [6]. Moreover, the growth in assay [7] is 49%; in assay [8] it was 67.8%; in assay [9], 43.8%; in [10], 38.9%; in [11] it was 33.4%; in [12] it was 8.87% (active). Moreover, the growth in assay [13] was 68%; in assay [14] it was 60.7%; in [20], 39.2%; in assay [18], 38.9%; in assay [19], 56.6%.
As for `Nc1nc(N)c(C=Nc2ccc(Br)cc2)c(Nc2ccc(Br)cc2)n1`, the growth in assay [1] is 107%; in assay [2], 92.2%; in assay [3], 119%; in [4], 86.1%; in assay [5] it was 78.9%; in assay [6], 81%. The growth was 83.5% in assay [7]; 101% in assay [8]; 83.1% in assay [9]; 97.2% in [10]; 88.5% in assay [11]; 101% in assay [12]. In addition, the growth in assay [13] was 91.3%; in assay [14], 99.8%; in [20] it was 95.1%; in assay [17], 87%; in [18], 81%; in assay [19], 106%.
As to `O=C(Nc1ccc(Cl)c(Cl)c1)NC(CO)(CO)CO`, the growth was 112% in [1]; 92.8% in assay [2]; 87.7% in assay [3]; 109% in assay [4]; 100% in assay [5]; 97.8% in assay [6]. Besides, the growth in assay [7] is 94.4%; in assay [8], 103%; in [9], 97.5%; in assay [10], 97.4%; in assay [11], 94.9%; in assay [12], 100%. Besides, the growth in assay [13] is 79.3%; in assay [14], 101%; in assay [15], 86.3%; in assay [16], 99.3%; in assay [17] it was 113%; in assay [18], 95.2%. In addition, in assay [19], the growth is 107%.

The record behind these values is PubChem BioAssay (NCI).
